Assay outcomes (PubChem)
VDR inhibitor – blocks the human vitamin D receptor; P11473; VDR-SRC2-3 peptide fluorescence polarization, 2 h; Potency, µM, without a hit: max response, negative = inhibition, actives largely listed as inhibitors; hit rate 0.93% among 400,000; AID 504847
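Fluorescence polarization assay of small-molecule disruption of VDR binding to coregulator peptide SRC2-3. Compounds and controls pin-transferred, then read after 2 h incubation at ambient room temperature.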
GCN5L2 inh – blocks human GCN5L2 histone acetyltransferase; Q92830; GCN5L2 HAT assay, ThioGlo1 CoA-SH fluorescence; Potency, µM (titrated, usually from 58.9 µM), for the others: at the top dose activity change, negative = inhibition, usual class: inhibitors; hit rate 0.21% among 390,000; AID 504327
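qHTS, 1536-well. 20nM enzyme, pH 7.5 HEPES/EDTA/Tween-20 buffer; 15 min compound preinc., RT. Start: 75uM H3(1-25), 70uM AcCoA, 50uM ThioGlo1. Read Ex340/Em540 at t=0 (autofluorescence flag) and t=20 min.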
TrxR1 inh – inhibitors of rat thioredoxin reductase 1; O89049; recombinant rTrxR1, NADPH fluorescence consumption, selenite substrate; Potency, µM (doses to about 114 µM), without a hit: at the highest dose activity change, negative = inhibition, actives largely listed as inhibitors; hit rate 1% among 390,000; note: nearly all actives have a fitted effect of over 65% in size
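Rat TrxR1 (90 nM in the dispensed reagent) was pre-reduced with 400 uM NADPH for 5 min at room temperature, then incubated with compound for 15 min. After 400 uM selenite was added, NADPH fluorescence (Ex 340/Em 450 nm) was followed for 8 min.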
Sfp PPTase inh – Sfp phosphopantetheinyl transferase inhibition | Q9F4F7 | Biochemical Sfp PPTase activity, qHTS | AID 1490 | Potency, µM, for inactives: largest response in the series, negative = inhibition, usual class: inhibitors | hit rate 3.5% among 310,000;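 note: the enzyme is Sfp with the accession as filed and its product quenches rhodamine fluorescence; 0% = enzyme reaction without inhibitor and -100% = no enzyme wells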
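Fluorescence-quenching assay with 15 nM Sfp, 5 uM rhodamine-CoA and 12.5 uM BHQ-2-labelled ybbR peptide in pH 7.6 Hepes/MgCl2 buffer. Enzyme was pre-incubated with compound for 15 min at room temperature. Rate was taken from the 30-min fluorescence change (525/598 nm).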
TrxR1 substrate – rat thioredoxin reductase 1 substrate activity; purified TrxR1 substrate turnover, NADPH consumption readout; Potency, µM (series often up to 114 µM), for inactives: at the top dose activity change, negative = substrate turnover; hit rate 0.01% among 390,000; AID 588456; note: nearly all actives have a fitted effect of over 50% in size
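Rat TrxR1, dispensed at 90 nM, was prereduced with 400 uM NADPH (final) for 5 min at ~22 deg C, then incubated with compound 15 min before 400 uM selenite. A first-read NADPH fluorescence drop versus no-compound background flagged substrates.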
GLS inhibitor – blocks human kidney-isoform glutaminase activity. O94925. GLS enzymatic activity, qHTS titration. Potency, µM (series often up to 45.5 µM), inactives show at the highest dose activity change, negative = inhibition, most hits filed as inhibitors. hit rate 0.21% among 410,000. AID 624170
Target sequence (O94925 whole entry, looked up, canonical isoform): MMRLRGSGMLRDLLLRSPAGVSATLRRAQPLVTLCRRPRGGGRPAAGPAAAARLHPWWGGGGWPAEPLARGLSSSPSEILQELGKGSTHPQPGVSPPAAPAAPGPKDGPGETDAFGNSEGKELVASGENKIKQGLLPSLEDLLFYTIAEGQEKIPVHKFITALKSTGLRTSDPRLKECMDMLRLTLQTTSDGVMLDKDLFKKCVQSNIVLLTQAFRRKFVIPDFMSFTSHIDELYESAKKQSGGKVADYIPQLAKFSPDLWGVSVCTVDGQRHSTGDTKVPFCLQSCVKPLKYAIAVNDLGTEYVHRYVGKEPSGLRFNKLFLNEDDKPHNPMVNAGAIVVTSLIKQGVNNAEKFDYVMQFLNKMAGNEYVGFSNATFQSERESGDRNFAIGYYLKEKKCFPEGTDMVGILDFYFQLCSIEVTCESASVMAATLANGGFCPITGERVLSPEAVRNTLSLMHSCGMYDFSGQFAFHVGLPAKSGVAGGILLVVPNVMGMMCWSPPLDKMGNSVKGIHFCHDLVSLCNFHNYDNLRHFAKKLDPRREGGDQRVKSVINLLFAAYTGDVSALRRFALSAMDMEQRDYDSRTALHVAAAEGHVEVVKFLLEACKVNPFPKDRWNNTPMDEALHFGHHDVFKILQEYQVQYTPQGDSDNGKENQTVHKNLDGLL
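Glutamate formation by hKGA was monitored fluorometrically using coupled glutamate oxidase, HRP and Amplex Red. Substrate was added as 1 mM L-glutamine solution; incubation was 30 min at RT after an initial read.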
An asterisk follows results filed as active; i = inactive; ? = inconclusive; nt = not tested or not shown; ! = not confirmed by another sample; [ ] = remark or other dose. Hits are enriched below; roughly 3.8% of the tested compounds scored in any of these assays. Calls come from the whole dose curve; as a rule, active = well fitted curve in the direction sought with a large enough effect; inconclusive = small, poorly fitted or top-dose-only effect, or another doubt; inactive = no such curve, though single readings can be large; an effect the other way counts as inactive or inconclusive. Unless noted, % is set by controls: 0 for no effect and ±100 for the full control effect; potency is the fitted concentration of half-maximal effect.

SMILES	VDR inhibitor	GCN5L2 inh	TrxR1 inh	Sfp PPTase inh	TrxR1 substrate	GLS inhibitor
Cc1ccccc1OCC(=O)NNC(=S)NC(=O)c1ccccc1[N+](=O)[O-]	-4.9%	-0.4%	-1.8%[57.1 µM]	22.3%	7.3%[57.1 µM]	22.8%
Cc1ccc(-c2csc3nc(C)n(N)c(=O)c23)cc1	-5.5%	-3.2%	22.6%	7.6%	4.0%	-12.2%
CSC1=NSC2=NC(=O)/C(=C/c3coc4ccccc4c3=O)C(=N)N12	50.1µM*	-15.1%	-31.3%	-23.0%	-6.9%	18.5%
O=C(O)c1ccc2nc(-c3ccco3)c(-c3ccco3)nc2c1	?	-17.3%	2.24µM*	7.94µM*	14.6%	7.08µM*
Cc1ccc(C(CCN(Cc2ccccc2)C(=O)c2ccco2)c2ccco2)cc1 (configuration not stated)	?	?	-66.1%	39.8µM*	-21.7%[57.1 µM]	-1.8%
CCOC(=O)c1cccc(NC(=O)CCNS(=O)(=O)c2cc(Br)cnc2N)c1	5.1%	-3.4%	24.9%	20.4%	0.5%	-13.8%
COc1ccc(S(=O)(=O)Cc2ccc(C(=O)N3CCOCC3)o2)cc1	-7.8%	0.0%	35.5µM*	2.6%	4.2%	0.3%
COc1ccccc1CN(C)C(=O)c1cccc(S(=O)(=O)N2CCCC2)c1	18.0%	0.9%	9.0%	nt	4.7%	-6.4%
Oc1cccc(/C=N/Nc2cc(N3CCCC3)nc(N3CCCC3)n2)c1	?	0.8%	3.3%	-18.6%	-7.3%	1.6%
Cc1ccc(SCc2ccc(C(=O)Nc3cccc([N+](=O)[O-])c3C)cc2)cc1	17.5%	-7.5%	22.5%	-13.5%	-3.2%	-5.5%
Cc1occc1-c1nnc(SCCCC(=O)c2ccc(F)cc2)n1C	-7.7%	-2.2%	-18.2%	50.1µM*	-10.2%	-1.4%
NC(=O)c1c(N)sc2c1CCC2	-4.0%	-16.9%	50.1µM*	22.4µM*	-6.2%	10.1%
CCN1C(=O)CC(NNC(=O)c2ccccc2)C1=O (configuration not stated)	6.2%	0.0%	26.6%	-5.2%	7.3%	19.3%
O=C(Nc1cccc(C(F)(F)F)c1)Oc1ccccc1N1CCOCC1	-20.0%	-1.1%	24.8%	8.6%	1.1%	20.3%
CCOc1cc(CNCCc2ccc(S(N)(=O)=O)cc2)ccc1OCc1ccccc1	-3.7%	3.3%	5.1%	11.2µM*	4.9%	3.0%
CC(C)Cn1c(N)c(C(=O)COC(=O)c2cc(-c3ccco3)nc3ccccc23)c(=O)n(C)c1=O	?	?	2.82µM*	20µM*!	13.8%	?
CCC(=O)NNC(=O)c1c(O)c2ccccc2[nH]c1=O	1.4%	3.9%	31.8%	7.8%	8.1%	16.5%
N#Cc1c(NC(=O)C2CC(c3ccccc3Cl)=NO2)sc2c1CCC2 (configuration not stated)	12.2%	-7.1%	8.2%	12.3%	-4.9%[57.1 µM]	9.5%
O=C(CCN1CCCCC1)c1ccc2c(c1)OCO2	44.7µM*	-4.1%	?	?	-5.7%	0.4%
CCn1cc(C(=O)NCc2ccco2)c2cc(OC)c(OC)cc2c1=O	-18.9%	-4.5%	-17.4%	-6.1%	3.8%	-9.0%
CC(C)/C=C1\CC/C(=C\c2ccc(N(C)C)cc2)C1=O	-6.1%	1.0%	-3.5%	25.0%	-2.6%	14.8%
CCc1nc2c(OCC(N)=O)cccn2c1N(C)C(=O)C(C)C	nt	nt	nt	nt	nt	-13.8%
COc1cc(C2NC(=O)C(C#N)=C(Nc3cccc(C)c3)S2)ccc1O (configuration not stated)	31.6µM*	-5.1%	-6.7%	20µM*	-9.3%	34.6%
NC(=O)C1CCCN(C(=O)c2ccc(S(=O)(=O)N3CCCCCC3)cc2)C1 (configuration not stated)	-11.2%	-0.2%	7.6%	nt	5.9%	0.0%
Cc1nc(C(C)NC(=O)c2cc(COc3ccc(F)c(F)c3)on2)cs1 (configuration not stated)	5.5%	-3.7%	-3.2%	9.9%	-1.8%	4.3%
O=C1CN(/N=C/c2ccc(-c3ccc([N+](=O)[O-])cc3)o2)C(=O)N1	-6.7%	-14.1%	nt	89.1µM*!	nt	-2.1%
Cc1cc(=O)oc2c(CN3CCCCC3)c(O)ccc12	-24.9%	nt	-107.5%	nt	i	10.5%
CN1C(=O)C(O)(CC(=O)c2ccccc2O)c2cc(Br)ccc21 (configuration not stated)	-13.8%	?	12.4%	0.6%	2.8%	0.9%
